These results are taken from ChEMBL document CHEMBL1157539, “Thousands of chemical starting points for antimalarial lead identification” (Nature, 2010).

For the test, the system named is Plasmodium falciparum. The experiment in a line: GSK_TCMDC: Inhibition of Plasmodium falciparum Dd2 in whole red blood cells, using parasite LDH activity as an index of growth. Test compounds present at 2uM. It counts as functional.
As usually defined, the Inhibition is the relative decrease from the control value, in per cent. Read a high Inhibition as strong suppression. `Cc1cc(N[C@@H](Cc2ccccc2)C(=O)NCCOc2ccccc2)nc(NCCOc2ccccc2)n1.O=C(O)C(F)(F)F` had an Inhibition of 24%. `O=C(O)C(F)(F)F.OC1CCCN(Cc2ccc(-c3ccc(-c4nc5cc(F)ccc5[nH]4)s3)cc2)C1` (centres undefined) had an Inhibition of 99%.

`CCOC(=O)c1ccc(N=C2SC(=Cc3cc(Br)ccc3O)C(=O)N2C)cc1` yielded an Inhibition of 96%. Compound `CO/C(=C\C=C\c1cc2cc(Cl)c(Cl)cc2[nH]1)C(=O)Nc1ccc(NCCN(C)C)nc1.Cl` showed an Inhibition of 56%. Compound `CCc1c(C(=O)NC2CCC(N3CCC(c4ccccc4C)CC3)CC2)[nH]c2ccc(Br)cc12` (centres undefined) showed an Inhibition of 99%. Next, `CC(C)C[C@H](Nc1ccnc(NCC2CCCCC2)n1)C(=O)NCCOc1ccccc1.O=C(O)C(F)(F)F`: 73%; `Cc1ccc(S(=O)(=O)n2nccc2-c2c(-c3ccc(Cl)cc3)noc2C)cc1`: 97%; `CC(C)(C)OC(=O)NCc1ccc(Nc2nnc(-c3cccc(C(=O)NCc4cc(C(F)(F)F)cc(C(F)(F)F)c4)c3)o2)cc1`: 13%. As to `N#Cc1ccc2[nH]cc(CN3CCC4(CC3)CN(CCNCc3ccccc3)C(=O)O4)c2c1.O=C(O)C(F)(F)F`, the Inhibition is listed as 0%.

`c1ccc(COc2ccc(Nc3ncnc4cnc(-c5ccc(CNc6cccnc6)o5)cc34)cc2)cc1` registered an Inhibition of 19%. In the case of `COc1cccc(C2CCN(CCN3CCC(CNC(=O)c4ccc(-c5ccc(C(F)(F)F)cc5)cc4)CC3)CC2)c1`, the Inhibition is recorded as 42%. `CN1CCN(c2ccc(-c3nc4ccc(OCc5cc(Cl)cc(Cl)c5)c(C(N)=O)c4[nH]3)cc2)CC1` gave an Inhibition of 85%. Next, `O=C(/C=C/c1ccc(Cl)c(Cl)c1)NCCCCCN1CCCN(C(=O)Nc2cc(Cl)cc(Cl)c2)CC1`: 4%. The figure for `N#Cc1ccc2c(c1)CN(C1CCC(NC(=O)/C=C/c3cc(C(F)(F)F)cc(C(F)(F)F)c3)CC1)CCC2` (centres undefined) is 4%. As to `Cc1ccc(C(=O)Cn2nc(-c3ccc(C)c(S(=O)(=O)N4CCCCC4)c3)ccc2=O)cc1`, the Inhibition came to 76%.

`CCCCCCN1CCC(NCc2cccc(-n3ccnc3)c2)CC1.O=C(O)C(F)(F)F`: the Inhibition came out at 100%. In turn, `Cl.FC(F)(F)c1ccc2c(NCCc3ccccc3)ccnc2c1` had an Inhibition of 9%. Take `CC(C)(C)c1ccc(CNC(=O)c2ccc(-c3nc4ccc(Cl)cc4[nH]3)cc2)cc1`: the Inhibition is reported as 2%. In the case of `CCNc1cc(C(=O)N[C@@H](Cc2ccccc2)[C@H](O)CNC2(CC)CCCCC2)cc(N2CCCCS2(=O)=O)c1.Cl`, the Inhibition is on record as 98%. Regarding `CCCC(=O)NC(c1cccs1)c1cc(Cl)c2cccnc2c1O` (centres undefined), the Inhibition is given as 61%. With `OC(CNc1ccnc(Nc2ccc(Cl)cc2)n1)c1ccccc1C(F)(F)F` (centres undefined), the Inhibition is 28%. Next, `NC1CCN(Cc2cccc(-c3ccc(-c4nc5cc(F)ccc5[nH]4)cc3)c2)C1.O=C(O)C(F)(F)F` (centres undefined): 99%. Consider `O=C(/C=C/c1ccc(Cl)c(Cl)c1)NCCCCCN1CCC(C(=O)Nc2cccc(Cl)c2)CC1`, for which the Inhibition turned out to be 0%. `Cc1cccc2nc(-c3cccc(-c4ccc(NC(=O)C(C)CN5CCN(C)CC5)cc4)c3)[nH]c12` (centres undefined) had an Inhibition of 100%. Regarding `CC(Cc1ccc(CN2CCN(Cc3ccccc3)CC2)cc1)NCC(O)c1cccc(C(F)(F)F)c1.Cl` (centres undefined), the Inhibition is recorded as 98%. As for `O=c1cc(NCC2(CNCc3cn(Cc4ccccc4)c4ccccc34)CCCCC2)[nH]c2ccccc12`, the Inhibition was 56%. Turning to `COc1ccc(-c2ccc(NC(=O)c3cccc(C#N)c3)cc2)cc1CN1CCN(C)CC1.O=C(O)C(F)(F)F`, the Inhibition stood at 59%.

Regarding `COc1cccc(-c2ccc(C(=O)NC3CCN(Cc4ccc(C(C)(C)C)cc4)CC3)s2)c1.O=C(O)C(F)(F)F`, the Inhibition was found to be 23%.

For the compound `COc1ccc2nccc([C@@H](O)CN3CCC(NC(=O)C(=O)c4c[nH]c5c(C)cccc45)CC3)c2c1`, the Inhibition is on record as 94%. As for `O=C(/C=C/c1ccc(C(F)(F)F)cc1)NCCCCCN1CCN(C(=O)Nc2ccc(Cl)c(Cl)c2)CC1`, the Inhibition worked out at 0%. For `Br.CC1(C)NC(N)=NC(=N)N1OCCCSc1ccccc1`, the Inhibition was determined as 94%. Consider `CCCC(C)NC[C@@H](O)[C@H](Cc1ccccc1)NC(=O)c1cc(C2CCCC2)cc(N2CCCCS2(=O)=O)c1.Cl` (some centres undefined), for which the Inhibition is recorded as 99%.

Take `COCCOc1nc(N)nc2ncc(Cc3cc(OC)ccc3OC)c(C)c12`: the Inhibition came out at 0%. In turn, `CCN(CC)CCOc1cc2c(cc1Br)-c1cc(Br)c(OCCN(CC)CC)cc1C2=NO.Cl` had an Inhibition of 98%. In the case of `COc1ccc(-c2cccc(NC(=O)c3cccc(Cl)c3)c2)cc1CN1CCC(O)CC1.O=C(O)C(F)(F)F`, the Inhibition is reported as 16%.

Take `Cc1cccc2nc(-c3ccc(-c4ccc(CN5CCN(c6ccc(C#N)cn6)CC5)cc4)s3)[nH]c12.O=C(O)C(F)(F)F`: the Inhibition is listed as 44%.

In turn, `Cc1ccc(Oc2cnn(C)c(=O)c2Nc2cccc(C(=O)NCCc3ccccn3)c2)c(C)c1` gave an Inhibition of 94%. With `CN1CCOc2ccc(Nc3nnc(-c4cccc(-c5cccnc5)c4)o3)cc2C1`, the Inhibition worked out at 100%. `CCCN(CCC)CCCOc1ccc(C(=O)c2c(-c3ccc(OCCCN(CCC)CCC)cc3)oc3ccc(Cl)cc23)cc1.Cl` returned an Inhibition of 95%.
